As a reminder, the AC50 is the midpoint of the concentration-response curve, whichever way the signal moves.

Experiment [1] is described as follows: Tanguay_ZF_120hpf_PE_legacy: (Legacy) Oregon State University Tanguay Lab 120 Hour Post-fertilization zebrafish Assay for Pericardial Edema (AID 2283640).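 For AC50: potency for increased incidence of pericardial edema versus DMSO baseline.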 The method, boiled down: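 Zebrafish larvae are exposed from early development to 120 hpf at 28C, with 0.64% DMSO final. Each surviving larva receives a yes/no pericardial edema call by brightfield imaging, analysed relative to the DMSO baseline.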

A short description of experiment [2]: Tanguay_ZF_120hpf_BRAI_legacy: (Legacy) Oregon State University Tanguay Lab 120 Hour Post-fertilization zebrafish Assay for Brain Malformation (AID 2283641). The essentials: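 Static exposure of staged wild-type embryos until 120 hpf, kept at 28C with light excluded and final DMSO of 0.64% (vol/vol). Presence or absence of brain malformation was noted under brightfield; mortality precluded scoring.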

Experiment [3] is described as follows: Tanguay_ZF_120hpf_SOMI_legacy: (Legacy) Oregon State University Tanguay Lab 120 Hour Post-fertilization zebrafish Assay for Somite Malformation (AID 2283647). The method, boiled down:
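Somitogenesis defects are recorded as binary calls in whole larvae at 120 hpf after continuous static chemical exposure starting at 6 hpf in dechorionated 5D embryos. DMSO serves as negative control and baseline.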

Experiment [4] in a line: Tanguay_ZF_120hpf_CFIN_legacy: (Legacy) Oregon State University Tanguay Lab 120 Hour Post-fertilization zebrafish Assay for Caudal Fin Malformation (AID 2283649). The essentials: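 Single dechorionated 5D wild-type embryos are dosed at 6 hpf (final DMSO 0.64%) and held statically at 28C. Caudal fin malformation is recorded as present or absent at 120 hpf under brightfield, excluding dead embryos.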

Experiment [5] is described as follows: Tanguay_ZF_120hpf_PIG_legacy: (Legacy) Oregon State University Tanguay Lab 120 Hour Post-fertilization zebrafish Assay for Pigmentation Malformation (AID 2283650). The essentials: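 Pigment malformation recorded as a binary call at 120 hpf in zebrafish (Tropical 5D) exposed singly from 6 hpf after pronase dechorionation. Static, sealed, 28C exposure, 0.64% DMSO; mortality excludes scoring; positive-direction fit against DMSO.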

The nature of experiment [6]: Tanguay_ZF_120hpf_CIRC_legacy: (Legacy) Oregon State University Tanguay Lab 120 Hour Post-fertilization zebrafish Assay for Circulatory Malformation (AID 2283651). The method, boiled down:
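Embryos are dechorionated at 4 hpf, plated one per well at 6 hpf, then held under static exposure at 28C until 120 hpf. Malformations are recorded as binary calls; mortality excludes other endpoints.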

Experiment [7] is described as follows: Tanguay_ZF_120hpf_SWIM_legacy: (Legacy) Oregon State University Tanguay Lab 120 Hour Post-fertilization zebrafish Assay for Swim Bladder Malformation (AID 2283654).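 Note: swim bladder malformation in each larva scored yes or no under brightfield.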 The essentials: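 Scoring is binary for swim bladder defects at 120 hpf, by brightfield inspection of zebrafish larvae. Embryos were exposed singly from 6 hpf after pronase dechorionation, at 28C with 0.64% DMSO; mortality excluded scoring.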

Experiment [8] is described as follows: Tanguay_ZF_120hpf_TRUN_legacy: (Legacy) Oregon State University Tanguay Lab 120 Hour Post-fertilization zebrafish Assay for Truncated Body (AID 2283655). The essentials: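 Single dechorionated zebrafish embryos received test chemical from 6 hpf in 0.64% DMSO, kept at 28C. At 120 hpf, brightfield inspection noted any truncated body.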
Experiment [9] can be described thus: Tanguay_ZF_120hpf_PFIN_legacy: (Legacy) Oregon State University Tanguay Lab 120 Hour Post-fertilization zebrafish Assay for Pectoral Fin Malformation (AID 2283648).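 Note: each larva judged yes or no for fin defect by brightfield with dead larvae skipped.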 The essentials: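 Pectoral fin malformation was recorded as a binary endpoint at 120 hpf in wild-type Tropical 5D larvae, which had been dechorionated and exposed statically from 6 hpf at 28C in 0.64% DMSO. Dead embryos were excluded.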

Read-out in experiment [10]: kallikrein-3 (KLK3), KLK3 (gene 354)
The experiment in a line: LTEA_HepaRG_KLK3: Life Technologies and Expression Analysis (LTEA) Assay for kallikrein-3 (KLK3) using HepaRG (AID 2283652; active = hit-call score of the fitted dose curve at least 0.9, where 1 is the maximum; inactive = score below 0.9). Particulars: mRNA level, 48 h; actives raise or lower the signal. The essentials:
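KLK3 transcript levels were measured by TaqMan qRT-PCR with normalisation to three housekeeping genes. HepaRG cultures received chemicals for 48 h at up to 100 uM (half-log, 8 points, 0.5% DMSO vehicle), fitted in both directions against DMSO.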

Records with an inconclusive call do not appear. Calls of active or inactive are those of the source. Rule for the calls, unless noted: active = hit-call score of the fitted dose curve at least 0.9, where 1 is the maximum; inconclusive = response in the unintended direction; inactive = score below 0.9.

`FC(F)C(F)(F)OCC(Cn1cncn1)c1ccc(Cl)cc1Cl` (stereo not given): the AC50 in experiment [1] was 26.1 µM (active); in experiment [2] it was 13.7 µM (active); in [3], 48.5 µM (active); in [4], 49.2 µM (active); in [5], 49.6 µM (active); in experiment [6], 17.2 µM (active). Moreover, the AC50 was 18.2 µM (active) in experiment [7] and 49.6 µM (active) in experiment [8].

Consider `CCCCOC(=O)c1ccccc1C(=O)O`, for which the molecule was called inactive in experiment [1], in [2], in experiment [3], in experiment [9], in experiment [4] and in experiment [5]. The molecule was classed as inactive in experiment [6], in experiment [7] and in experiment [8].

`CC(COc1ccc(Oc2ccccc2)cc1)Oc1ccccn1` (stereo not given): the call in experiment [1], in [2], in [3], in [9], in experiment [4] and in experiment [5] was inactive. Moreover, the outcome in [10], in experiment [7] and in experiment [8] was inactive.

Take `CC(C)=CC1C(C(=O)OCN2C(=O)C3=C(CCCC3)C2=O)C1(C)C` (stereo not given): the outcome in experiment [1], in [2], in experiment [3], in experiment [9], in experiment [4] and in experiment [6] was inactive. The outcome in [7] and in experiment [8] was inactive.

Take `CSc1nc(NC(C)C)nc(NC(C)C)n1`: the call in [1], in [2], in experiment [3], in experiment [4], in experiment [5] and in experiment [6] was inactive. Also, the call in [7] was inactive.

With `CNC(=O)ON=C(SC)C(=O)N(C)C`, the outcome in [1], in experiment [2], in [3], in experiment [9], in experiment [4] and in [5] was inactive. Besides, the outcome in experiment [7] and in experiment [8] was inactive.

Turning to `CNc1cnn(-c2cccc(C(F)(F)F)c2)c(=O)c1Cl`, the outcome in experiment [1], in experiment [2], in [3], in experiment [9], in [4] and in [5] was inactive. Also, the outcome in [6], in experiment [7] and in [8] was inactive.

As to `CN(C)C(=O)Nc1cccc(C(F)(F)F)c1`, the molecule was classed as inactive in [1], in [2], in experiment [3], in [9], in experiment [4] and in experiment [5]. Moreover, the outcome in [6], in experiment [7] and in [8] was inactive.

For `C[Si](Cn1cncn1)(c1ccc(F)cc1)c1ccc(F)cc1`, the AC50 was 9.78 µM (active) in experiment [1]; 47 µM (active) in experiment [2]; 47.7 µM (active) in [3]; 36 µM (active) in [4]; 11 µM (active) in experiment [8]. Moreover, the molecule was called inactive in experiment [5], in experiment [6] and in [7].

As to `COc1ccc(C(=CC(=O)N2CCOCC2)c2ccc(Cl)cc2)cc1OC`, the AC50 in experiment [1] is 34.2 µM (active); in [2], 40.9 µM (active); in [4] it was 37.3 µM (active); in experiment [7] it was 63.3 µM (active); in experiment [8] it was 51.4 µM (active). Besides, the molecule was called inactive in experiment [3], in experiment [5] and in [6].

Turning to `CC(C)N(C(=O)SCC(Cl)=C(Cl)Cl)C(C)C`, the outcome in experiment [1], in experiment [2], in experiment [3], in experiment [9], in [5] and in experiment [6] was inactive. Also, the outcome in experiment [7] and in [8] was inactive.

Turning to `COP(=O)(NC(C)=O)SC` (stereo not given), the molecule was classed as inactive in experiment [1], in experiment [2], in experiment [3], in experiment [4], in [5] and in [6]. Moreover, the molecule was called inactive in experiment [7] and in experiment [8].

For `C#CCC1=C(C)C(OC(=O)C2C(C=C(C)C)C2(C)C)CC1=O` (stereo not given), the result in experiment [1], in experiment [2], in experiment [3], in experiment [9], in [4] and in experiment [5] was inactive. Also, the molecule was classed as inactive in experiment [6] and in experiment [7].

For `CCOP(=S)(OCC)Oc1ccc2c(C)c(Cl)c(=O)oc2c1`, the result in experiment [1], in experiment [2], in [3], in experiment [9], in experiment [4] and in experiment [5] was inactive. Also, the molecule was classed as inactive in [6], in experiment [10], in [7] and in experiment [8].

As to `CC(C)[C@H](C(=O)O[C@H](C#N)c1cccc(Oc2ccccc2)c1)c1ccc(Cl)cc1`, the AC50 in experiment [1] was 5.21 µM (active); in [2], 4.07 µM (active); in experiment [3], 1.15 µM (active); in experiment [7] it was 4.25 µM (active). Also, the molecule was classed as inactive in [4], in experiment [5], in [6] and in experiment [8].

Take `CCOC(=O)CC(SP(=O)(OC)OC)C(=O)OCC` (stereo not given): the molecule was classed as inactive in experiment [1], in experiment [2], in experiment [3], in experiment [9], in experiment [4] and in experiment [5]. In addition, the call in experiment [6], in experiment [7] and in experiment [8] was inactive.

On to `CSC1=N[C@@](C)(c2ccccc2)C(=O)N1Nc1ccccc1`, for which the AC50 in [1] was 2.63 µM (active). Besides, the call in experiment [2], in experiment [3], in experiment [4], in experiment [5], in [6] and in experiment [7] was inactive. In experiment [8], the molecule was called inactive.

On to `CON=C(C(=O)OC)c1ccccc1CON=C(C)c1cccc(C(F)(F)F)c1`, for which the AC50 in experiment [1] is 8.26 µM (active); in experiment [2], 6.64 µM (active). Besides, the molecule was called inactive in experiment [3], in experiment [4], in experiment [5], in [6], in [7] and in [8].

Take `CCOP(=S)(Oc1cnc(C(C)(C)C)nc1)OC(C)C` (stereo not given): the result in experiment [1], in [2], in experiment [3], in [9], in [5] and in experiment [6] was inactive. For the same molecule, the molecule was classed as inactive in experiment [10], in experiment [7] and in [8].

Regarding `Nc1c(Cl)cc([N+](=O)[O-])cc1Cl`, the AC50 is 43.1 µM (active) in [1]; 46.3 µM (active) in experiment [2]; 42.1 µM (active) in experiment [9]; 39.1 µM (active) in experiment [4]; 10.8 µM (active) in experiment [5]; 34.7 µM (active) in [8]. Further, the call in experiment [3], in experiment [6] and in experiment [7] was inactive.

Consider `Cc1ccn2nc(S(=O)(=O)Nc3c(F)cccc3F)nc2n1`, for which the molecule was called inactive in experiment [1], in [2], in [3], in [4], in experiment [5] and in [6]. Further, the call in [7] and in experiment [8] was inactive.

`COP(=O)(OC)C(O)C(Cl)(Cl)Cl` (stereo not given): the outcome in experiment [1], in [2], in [3], in [4], in [5] and in experiment [6] was inactive. Also, the outcome in experiment [7] and in [8] was inactive.

On to `COP(=O)(OC)OC(Br)C(Cl)(Cl)Br` (stereo not given), for which the molecule was called inactive in [1], in experiment [2], in [3], in [9], in experiment [6] and in experiment [8].

For the origin of these results see PubChem BioAssay (EPA / NIEHS).
